Measurements published in the supplement of paper PMC6518042.

System: Pectobacterium parmentieri SCC3193
Assay: DuctApe activity index (growth/respiration on compound as sole nutrient source, blank-subtracted) (activity index (0-3)); higher = stronger utilization of the compound, active = 3 or more
Settings: nutrient role (plate category): nitrogen
Experimental: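 Biolog Phenotype Microarray plates PM1, PM2A (carbon), PM3 (nitrogen) and PM4 (phosphorus/sulfur) inoculated with P. parmentieri SCC3193 in M9-C minimal salts medium with Biolog dye A, and read in the OmniLog for 46 h. Each well was tested in triplicate and the experiment was run twice. DuctApe computed a blank-subtracted activity index (AV, 0-3) from the mean curves; growth is positive at AV >= 3 and negative at AV <= 2.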

DuctApe activity index, inactive:
O=C(O)CC[C@@H](C(=O)O)N1C(=O)c2ccccc2C1=O [N-Phthaloyl-L-Glutamic acid] 0, NCC(=O)N[C@@H](CCC(N)=O)C(=O)O 1, C[C@H](N)C(=O)N[C@@H](CCC(N)=O)C(=O)O 1, CCCCCN [N-Amylamine] 0, NC(N)=O 0, N[C@H]1C(O)O[C@H](CO)[C@H](O)[C@@H]1O (stereo partly drawn) [D-Galactosamine] 0, C[C@H](N)C(=O)N[C@@H](CC(=O)O)C(=O)O 1, NCC(=O)N[C@@H](CC(N)=O)C(=O)O 1, OC[C@H]1O[C@@H](n2cnc3c(O)nc(O)nc32)[C@H](O)[C@@H]1O [Xanthosine] 0, Cc1c[nH]c(=O)[nH]c1=O [Thymine] 0

Same assay, conditions: nutrient role (plate category): phosphate & sulphur

DuctApe activity index, inactive:
O=c1ccn([C@@H]2O[C@H](CO)[C@@H](OP(=O)(O)O)[C@H]2O)c(=O)[nH]1 [Uridine 3`-Monophosphate] 2, O=P1(O)OP(=O)(O)OP(=O)(O)O1 [Trimetaphosphate] 2, Nc1ncnc2c1ncn2[C@@H]1O[C@H](COP(=O)(O)O)[C@@H](O)[C@H]1O [Adenosine 5`-Monophosphate] 1, O=c1ccn([C@@H]2O[C@H](CO)[C@@H](O)[C@H]2OP(=O)(O)O)c(=O)[nH]1 [Uridine 2`-Monophosphate] 2, O=C(O)CP(=O)(O)O [Phosphono Acetic acid] 0, O=P(O)(O)O[C@H]1[C@H](OP(=O)(O)O)[C@@H](OP(=O)(O)O)[C@H](OP(=O)(O)O)[C@@H](OP(=O)(O)O)[C@H]1OP(=O)(O)O [Inositol Hexaphosphate] 0, O=C(O)C(O)COP(=O)(O)O [D-3-Phospho-Glyceric acid] 2
